Laboratory results as given in PubChem BioAssay AID1117292 (Broad Institute, 2014).
Results with a measured potency or affinity are listed apart. Inconclusive results are not listed. The source made the active and inactive calls.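 How the source made its calls: active means compound whose fitted half-maximal dose for signal loss lies within twice the top dose in every replicate test; inconclusive means tests disagree, or flat partial signal loss or poor fit; inactive means every test inactive, flat, rising or too weak.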

The compounds below were run against Endoplasmic reticulum aminopeptidase 1 (Homo sapiens) (UniProt Q9NZ08) (assay: blocking ERAP1 cleavage of leucine-AMC substrate – biochemical, fluorescence plate reader, dry powder, dose response (AID 1117292)). Conditions: purified ERAP1, Leu-AMC fluorescence, 60 min; series mostly up to 50 µM; activity change, negative = inhibition: at the top concentration.
Chain of Endoplasmic reticulum aminopeptidase 1 (Homo sapiens) (Q9NZ08 whole entry, looked up): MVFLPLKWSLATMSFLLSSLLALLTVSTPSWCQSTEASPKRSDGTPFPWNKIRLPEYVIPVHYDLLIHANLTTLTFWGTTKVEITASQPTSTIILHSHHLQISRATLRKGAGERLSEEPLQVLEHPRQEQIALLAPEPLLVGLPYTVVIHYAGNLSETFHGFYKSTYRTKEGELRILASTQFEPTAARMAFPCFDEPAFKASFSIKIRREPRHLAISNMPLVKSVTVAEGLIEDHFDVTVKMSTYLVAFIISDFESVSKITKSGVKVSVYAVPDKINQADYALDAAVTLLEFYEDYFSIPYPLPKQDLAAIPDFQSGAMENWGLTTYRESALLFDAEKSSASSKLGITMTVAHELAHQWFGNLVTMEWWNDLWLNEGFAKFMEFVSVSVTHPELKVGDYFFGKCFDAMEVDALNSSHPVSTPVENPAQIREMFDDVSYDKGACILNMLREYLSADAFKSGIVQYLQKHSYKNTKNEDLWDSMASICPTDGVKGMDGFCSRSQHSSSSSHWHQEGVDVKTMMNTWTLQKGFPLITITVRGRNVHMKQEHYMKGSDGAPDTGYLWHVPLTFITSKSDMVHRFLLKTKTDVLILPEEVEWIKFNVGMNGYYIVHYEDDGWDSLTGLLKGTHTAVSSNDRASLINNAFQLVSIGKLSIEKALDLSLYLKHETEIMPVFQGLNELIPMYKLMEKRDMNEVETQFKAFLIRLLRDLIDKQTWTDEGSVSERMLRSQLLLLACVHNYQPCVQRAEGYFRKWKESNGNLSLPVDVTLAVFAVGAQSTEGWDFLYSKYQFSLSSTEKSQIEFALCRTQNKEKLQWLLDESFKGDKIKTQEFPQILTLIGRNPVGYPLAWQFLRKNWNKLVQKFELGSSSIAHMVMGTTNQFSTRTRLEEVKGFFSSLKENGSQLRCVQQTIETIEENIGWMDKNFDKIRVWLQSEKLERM

Activity change, negative = inhibition, inactive:
CC(=O)N1CCN(C(=O)C2(NC(=O)Nc3ccc(F)cc3)CCCC2)CC1 0.022%
COc1ccc(C(=O)Nc2ccccc2N2CCCCC2)cc1S(=O)(=O)O 24%
COc1ccc(C(=O)O)cc1S(=O)(=O)Nc1cc(C(F)(F)F)ccc1N1CCOCC1 113%
COc1ccc(C(=O)Nc2cc(C)ccc2N2CCCCC2)cc1S(=O)(=O)O -6.98%
CC(=O)N1CCN(C(=O)C2(NC(=O)Nc3ccc(C(F)(F)F)cc3)CCCCC2)CC1 7.13%

outcome, inactive:
COc1ccc(C(=O)O)cc1S(=O)(=O)Nc1cc(C(F)(F)F)ccc1N1CCCCC1
